PubChem BioAssay

target: Follistatin-related protein 3 (Homo sapiens) (UniProt O95633); test: FSTL3 binders on small-molecule microarrays, primary screen, biochemical, small-molecule microarray, 635 nm fluorescence (AID 1105); settings: FSTL3 binding, higher = more signal;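 further: score merges emission near 667 nm and signal to noise per printed spot across three slides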
Sequence (O95633 whole entry, looked up): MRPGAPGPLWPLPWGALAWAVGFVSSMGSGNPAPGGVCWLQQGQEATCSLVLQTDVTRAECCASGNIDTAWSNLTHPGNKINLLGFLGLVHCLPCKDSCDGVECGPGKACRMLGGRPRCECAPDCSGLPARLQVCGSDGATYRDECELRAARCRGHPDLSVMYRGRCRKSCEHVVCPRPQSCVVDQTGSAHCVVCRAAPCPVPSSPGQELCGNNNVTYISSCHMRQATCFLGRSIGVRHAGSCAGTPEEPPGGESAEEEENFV

Row | Structure (SMILES) | composite z-score
1 | CC(C)N1C(=O)c2ccccc2[C@](C)(C(=O)NCCN2CCOCC2)[C@@H]1c1ccc(CO)cc1 | -0.115
2 | COCCCNC(=O)[C@@H]1c2ccccc2C(=O)N(Cc2ccccc2Cl)[C@H]1c1ccc(CO)cc1 | 0.715
3 | CC(C)NC(=O)[C@@]1(c2ccc([N+](=O)[O-])cc2)CC(=O)N(C2CCCCC2)[C@@H]1c1ccc(CO)cc1I | -0.573
4 | C=C(CCCC)/C(=C/C[C@H](OC(C)=O)c1ccccc1OCCO)c1cc(C(=O)OC)ccc1OC | -0.154
5 | COCCOC(=O)N1C(=O)[C@@]2(c3cc(C#Cc4ccc(OC)cc4)ccc31)[C@H](c1ccc(O)cc1)N1[C@H](c3ccccc3)[C@H](c3ccccc3)OC(=O)[C@H]1[C@@H]2C(=O)N1CCc2cc(OC)c(OC)cc2C1 | 0.914
6 | O=C1C2C=CC(C(O)Cc3ccccc3)N(n3cnnc3)C2C(=O)N1Cc1ccccc1 (stereo not drawn) | -0.294
7 | C=CC[C@]1(C(=O)NCc2ccccc2)N=C(c2ccc(OCCCO)cc2)O[C@H]1c1ccccc1N=[N+]=[N-] | 0.637
8 | CCOC(=O)C[C@H]1[C@H](OC(=O)c2ccc(C(=O)c3ccccc3)cc2)[C@@H](NC(=O)c2ccc3ccccc3n2)c2cc(OCCCO)ccc2N1C(=O)c1ccccc1 | 0.806
9 | CN(C)C(=O)[C@@]1(CCS(=O)(=O)c2ccccc2)COC(c2ccc(OCCCO)cc2)=N1 | -0.448
10 | COc1ccccc1CN1C(=O)c2ccccc2[C@@H](C(=O)NC2CC2)[C@@H]1c1ccc(CO)cc1 | 1.44
11 | COC(=O)[C@H](Cc1ccccc1)N[C@@H](/C=C/C1CC1)[C@H](O)Cc1ccccc1 | -0.862
12 | O=C1C2C=CC(C(O)c3cccc4ccccc34)N(Nc3ccccc3F)C2C(=O)N1c1ccccc1 (stereo not drawn) | 0.79
13 | O=C(CS)NCCCCCCNC(=O)[C@@H]1C[C@@H]2C(=O)N[C@@H](Cc3ccccc3)C(=O)N2[C@@H]1c1cccc(OCCO)c1 | 1.26
14 | NC(=O)NCC#Cc1ccc2c(c1)[C@]1(C(=O)N2)[C@H](C(N)=O)[C@H]2C(=O)O[C@H](c3ccccc3)[C@H](c3ccccc3)N2[C@@H]1c1ccc(O)cc1 | -0.0676
15 | CCCC[C@@H]1C[C@H]1[C@@H](NC(=O)c1cccs1)c1ccc(-c2ccccc2)cc1 | 0.369
16 | C=CCOC(=O)[C@H]1[C@@H]2C(=O)O[C@@H](c3ccccc3)[C@@H](c3ccccc3)N2[C@@H](c2ccc(OCCOC(=O)[C@@H]3C[C@@H]4C(=O)N[C@@H](CCCCNC(C)=O)C(=O)N4[C@@H]3c3ccc(O)cc3)cc2)[C@]12C(=O)Nc1ccccc12 | 1.28
17 | CCCCCCc1nc(-c2ccc(OC)nc2)cc2c1[Si](C(C)C)(C(C)C)O[C@H]2c1ccccc1 | 0.633
18 | CC(C)C(CO)N1C(=O)[C@@H]2C3C(=O)OCCC/C=C\[C@H]3OC23C=CCN(CCN2CCOCC2)C(=O)[C@@H]13 (stereo partly drawn) | 0.0915
19 | C=C(COC)/C(=C/C[C@@H](OC(C)=O)c1ccc(OCCO)cc1)c1cnc2ccccc2c1 | 1.49
20 | CN(C)CCCCCCNC(=O)[C@@H]1C[C@@H]2C(=O)N[C@@H](Cc3ccccc3)C(=O)N2[C@@H]1c1ccc(O)cc1 | 1.44
21 | Cc1nc2cc(Br)ccc2c(=O)o1 | 0.846
22 | COCCOC(=O)N1C(=O)[C@@]2(c3ccccc31)[C@H](c1ccc(O)cc1)N1[C@H](c3ccccc3)[C@H](c3ccccc3)OC(=O)[C@H]1[C@@H]2C(=O)Nc1nc2ccccc2s1 | 0.542
23 | COCC(=C=CC[C@@H](O)c1cccc(OCCO)c1)C[C@@H](O)c1ccccn1 | 0.167

target: Dickkopf-related protein 1 (Homo sapiens) (UniProt O94907); test: DKK1 binders on small-molecule microarrays, primary screen, biochemical, small-molecule microarray, 635 nm fluorescence scan (AID 1106); settings: DKK1 binding, higher = more signal;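 further: score merges emission near 667 nm with signal to noise over three replicate slides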
Sequence (O94907 whole entry, looked up): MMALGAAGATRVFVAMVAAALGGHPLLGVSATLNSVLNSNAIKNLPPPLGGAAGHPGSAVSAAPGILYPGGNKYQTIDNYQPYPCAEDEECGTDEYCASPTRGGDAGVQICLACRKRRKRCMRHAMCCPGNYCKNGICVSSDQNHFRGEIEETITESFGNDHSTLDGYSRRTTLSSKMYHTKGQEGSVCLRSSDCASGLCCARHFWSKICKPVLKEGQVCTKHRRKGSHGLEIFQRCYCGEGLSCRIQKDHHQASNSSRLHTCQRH

Row | Structure (SMILES) | composite z-score
24 | Cc1ccccc1C(O)C1C=CC2C(=O)N(c3ccccc3)C(=O)C2N1Nc1ccc(C(C)C)cc1 (stereo not drawn) | -0.372
25 | CCS[C@H]1[C@@H](C(=O)O)[C@H](c2ccc(C)cc2)N(S(=O)(=O)c2ccc(C)cc2)[C@@H]1CC | -0.0423
26 | COc1cc(NN2C(C(O)c3ccco3)C=CC3C(=O)N(c4ccccc4)C(=O)C32)cc(OC)c1OC (stereo not drawn) | -0.21
27 | CNS(=O)(=O)c1ccc(C)cc1 | 1.14
28 | O=C1N(Cc2ccccc2)c2ccccc2[C@@H]2OC(c3ccc(OCCCO)cc3)=N[C@]12CCS(=O)(=O)c1ccccc1 | 0.0435
29 | COc1cc2c(cc1O)C(C1CC1)N(Cc1sc3ccccc3c1Cl)CC2 (stereo not drawn) | -0.467
30 | Oc1ccc2cc[n+](Cc3sc4ccccc4c3Cl)cc2c1 | 0.481
31 | CC(C)N1C(=O)C[C@@](C(=O)NCC(F)(F)F)(c2ccc([N+](=O)[O-])cc2)[C@H]1c1ccc(CO)cc1 | -0.272
32 | COCCCNC(=O)[C@@]1(C)c2ccccc2C(=O)N(C(C)C)[C@H]1c1ccc(CO)cc1 | 0.888
33 | COCCOC(=O)N1C(=O)[C@@]2(c3cc(C#CCC(C(=O)OC)C(=O)OC)ccc31)[C@H](c1ccccc1OCCO)N1[C@H](c3ccccc3)[C@H](c3ccccc3)OC(=O)[C@H]1[C@@H]2C(=O)N1CCN(c2ncccn2)CC1 | 0.853
34 | CCOC(=O)[C@H]1C/C=C/C[C@H](C(=O)OCC)C(=O)O[C@H]2[C@@H](OC)O[C@H](CO)[C@@H](OC(=O)c3c(OC)cccc3OC)[C@@H]2OC1=O | 0.764
35 | C=C(COC)/C(=C/C[C@@H](OC(=O)c1ccncc1)c1ccc(CO)o1)c1cc(C(=O)OC)ccc1OC | 1.27
36 | CC(C)N1C(=O)c2ccccc2[C@](C)(C(=O)NCCN2CCOCC2)[C@@H]1c1ccc(CO)cc1 | -0.75
37 | COCCCNC(=O)[C@@H]1c2ccccc2C(=O)N(Cc2ccccc2Cl)[C@H]1c1ccc(CO)cc1 | 0.412
38 | CC(C)NC(=O)[C@@]1(c2ccc([N+](=O)[O-])cc2)CC(=O)N(C2CCCCC2)[C@@H]1c1ccc(CO)cc1I | -0.566
39 | C=C(CCCC)/C(=C/C[C@H](OC(C)=O)c1ccccc1OCCO)c1cc(C(=O)OC)ccc1OC | -0.358
40 | COCCOC(=O)N1C(=O)[C@@]2(c3cc(C#Cc4ccc(OC)cc4)ccc31)[C@H](c1ccc(O)cc1)N1[C@H](c3ccccc3)[C@H](c3ccccc3)OC(=O)[C@H]1[C@@H]2C(=O)N1CCc2cc(OC)c(OC)cc2C1 | 0.75
41 | O=C1C2C=CC(C(O)Cc3ccccc3)N(n3cnnc3)C2C(=O)N1Cc1ccccc1 (stereo not drawn) | -0.387

Row | Structure (SMILES) | composite z-score
42 | C=CC[C@]1(C(=O)NCc2ccccc2)N=C(c2ccc(OCCCO)cc2)O[C@H]1c1ccccc1N=[N+]=[N-] | -0.284
43 | CCOC(=O)C[C@H]1[C@H](OC(=O)c2ccc(C(=O)c3ccccc3)cc2)[C@@H](NC(=O)c2ccc3ccccc3n2)c2cc(OCCCO)ccc2N1C(=O)c1ccccc1 | 0.271
44 | CN(C)C(=O)[C@@]1(CCS(=O)(=O)c2ccccc2)COC(c2ccc(OCCCO)cc2)=N1 | -0.471
45 | COc1ccccc1CN1C(=O)c2ccccc2[C@@H](C(=O)NC2CC2)[C@@H]1c1ccc(CO)cc1 | 1.23
46 | COC(=O)[C@H](Cc1ccccc1)N[C@@H](/C=C/C1CC1)[C@H](O)Cc1ccccc1 | -0.429
47 | O=C1C2C=CC(C(O)c3cccc4ccccc34)N(Nc3ccccc3F)C2C(=O)N1c1ccccc1 (stereo not drawn) | -0.311
48 | O=C(CS)NCCCCCCNC(=O)[C@@H]1C[C@@H]2C(=O)N[C@@H](Cc3ccccc3)C(=O)N2[C@@H]1c1cccc(OCCO)c1 | 0.859
49 | NC(=O)NCC#Cc1ccc2c(c1)[C@]1(C(=O)N2)[C@H](C(N)=O)[C@H]2C(=O)O[C@H](c3ccccc3)[C@H](c3ccccc3)N2[C@@H]1c1ccc(O)cc1 | -1.27
50 | CCCC[C@@H]1C[C@H]1[C@@H](NC(=O)c1cccs1)c1ccc(-c2ccccc2)cc1 | -0.116
51 | C=CCOC(=O)[C@H]1[C@@H]2C(=O)O[C@@H](c3ccccc3)[C@@H](c3ccccc3)N2[C@@H](c2ccc(OCCOC(=O)[C@@H]3C[C@@H]4C(=O)N[C@@H](CCCCNC(C)=O)C(=O)N4[C@@H]3c3ccc(O)cc3)cc2)[C@]12C(=O)Nc1ccccc12 | 0.783
52 | CCCCCCc1nc(-c2ccc(OC)nc2)cc2c1[Si](C(C)C)(C(C)C)O[C@H]2c1ccccc1 | 0.117
53 | CC(C)C(CO)N1C(=O)[C@@H]2C3C(=O)OCCC/C=C\[C@H]3OC23C=CCN(CCN2CCOCC2)C(=O)[C@@H]13 (stereo partly drawn) | 0.284
54 | C=C(COC)/C(=C/C[C@@H](OC(C)=O)c1ccc(OCCO)cc1)c1cnc2ccccc2c1 | 1.25
55 | CN(C)CCCCCCNC(=O)[C@@H]1C[C@@H]2C(=O)N[C@@H](Cc3ccccc3)C(=O)N2[C@@H]1c1ccc(O)cc1 | 1.38
56 | Cc1nc2cc(Br)ccc2c(=O)o1 | 0.436
57 | COCCOC(=O)N1C(=O)[C@@]2(c3ccccc31)[C@H](c1ccc(O)cc1)N1[C@H](c3ccccc3)[C@H](c3ccccc3)OC(=O)[C@H]1[C@@H]2C(=O)Nc1nc2ccccc2s1 | 0.39
58 | COCC(=C=CC[C@@H](O)c1cccc(OCCO)c1)C[C@@H](O)c1ccccn1 | 0.307
